What all share (experiment): NCI-60 one-dose screen, 48 h (100 = growth as untreated, 0 = no growth, -100 = all killed)
Settings in all cases: 10 µM unless noted

Test [1] relates to NCI-H23 lung.
For test [2], the system named is NCI-H226 lung.
The subject of test [3] is NCI-H322M lung.
Test [4] concerns HOP-62 NSCLC.
Test [5] deals with NCI-H460 lung.
Test [6] deals with HOP-92 NSCLC.
Test [7] has as its system NCI-H522 lung.
Test [8] relates to A549/ATCC NSCLC.
The test system of test [9] is 786-0 renal.
Test [10] concerns COLO 205 colon.
Test [11] relates to DU-145 prostate.
Test [12] concerns K-562 leukemia.
Test [13] concerns MALME-3M melanoma.
The subject of test [14] is MDA-MB-231 breast.
Test [15] concerns RXF 393 renal.
Test [16] deals with SF-268 CNS.
Test [17] concerns SF-295 CNS.
The test system of test [18] is SF-539 CNS.
The test system of test [19] is UACC-257 melanoma.
In test [20] the test system is M14 melanoma.

Structures are written as SMILES. This is part of a sample that, as a whole, favours compounds with a hit. Of some 83,000 tested, about 20% had one in any assay.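 Cells were grown in 96-well plates and exposed to the test compound at a single concentration for 48 hours; results are reported as percent growth, with values below 10 considered active.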 Unmarked numbers belong to inactive results. Activity calls are given as the source filed them.

Turning to `CN1CCN(CCOc2ccc(-c3cnc4c(-c5ccc(C(F)(F)F)cc5)cnn4c3)cc2)CC1`, the growth in test [1] is 48.5%; in test [2], 87.8%; in [3], 64.3%; in [4], 37.5%; in [5], -50.3% (active); in [6] it was 40.4%. Moreover, the growth is 44.4% in test [7]; -41.1% (active) in [8]; -57.3% (active) in test [9]; -55.7% (active) in test [10]; 40.7% in test [11]; -36% (active) in test [12]. Also, the growth was 50.4% in test [13]; 31.6% in test [14]; 32.4% in test [15]; 48.7% in [16]; 64.4% in [17]; 67.6% in test [18]. The growth was 8.47% (active) in test [19] and -64.2% (active) in [20].

Take `O=c1[nH]cnc2c1C(c1ccc(Br)cc1)c1sc3c(F)cccc3c1O2` (stereo not given): the growth in test [1] was 92.8%; in [2] it was 92.2%; in test [3], 88.1%; in test [4], 97.9%; in test [5] it was 94.7%; in test [6] it was 49.2%. Moreover, the growth was 88.1% in test [7]; 96.3% in test [8]; 105% in test [9]; 102% in test [10]; 100% in test [11]; 94.6% in [12]. Further, the growth in test [13] is 96.1%; in test [14], 94.5%; in test [15], 101%; in test [16], 91.9%; in [17], 97.9%; in [18], 96.4%. For the same compound, the values for the growth in test [19] and in test [20] were 106% and 101%, respectively.

As for `CN(C)c1ccc(/C=C/C(=O)c2ccccc2)cc1`, the growth in test [1] was 97.8%; in test [2], 99.9%; in test [3], 98.4%; in [4] it was 81%; in test [5], 105%; in test [6], 88%. In addition, the growth is 60.3% in test [7]; 65.4% in test [8]; 88.8% in test [9]; 93.7% in [10]; 95.9% in test [11]; 32% in [12]. In addition, the growth is 82.5% in test [13]; 103% in [14]; 93.8% in test [15]; 89.7% in test [16]; 92.7% in test [17]; 89.3% in [18]. The growth in test [19] is 62.9%; in [20], 76%.

`Clc1nn2c(Cn3cnc4c(NCc5ccccc5)ncnc43)nnc2c2ccccc12`: the growth in test [1] is 53.6%; in [2] it was 42.5%; in test [3], 21%; in test [4], 37.9%; in test [5], 34%; in test [6] it was 5.22% (active). Besides, the growth is 43.7% in test [7]; 40% in test [8]; 40% in [9]; 35.1% in [10]; 36.7% in test [11]; 42.7% in [12]. Further, the growth in [13] is 27.8%; in test [14], 26.6%; in test [15], 39%; in test [16], 41.9%; in [17], 63.2%; in test [18], 50.7%. For the same compound, the growth in test [19] was 39.1%; in test [20], 19.7%.

As to `CC(O)c1ncc(/C=C2\SC(=S)N(Cc3ccccc3)C2=O)s1` (stereo not given), the growth in test [1] was 103%; in test [2], 97.2%; in test [3] it was 100%; in [4], 104%; in test [5] it was 104%; in test [6], 73.4%. The growth in [7] was 5.34% (active); in [8], 105%; in test [9], 87.3%; in test [10], 96.2%; in test [11], 89.2%; in [12] it was 87.9%. In addition, the growth in test [13] is 93.2%; in [14], 94%; in test [15] it was 102%; in test [16], 89.8%; in test [17] it was 102%; in test [18], 85%. For the same compound, the growth in [19] was 96.2%; in test [20], 93.8%.

As to `COc1cccc(C(=O)OCC(O)C(=O)NC23CC4CC(CC(C4)C2)C3)c1` (stereo not given), the growth was 102% in test [1]; 93.5% in test [2]; 96.4% in [3]; 104% in test [4]; 101% in test [5]; 91.7% in [6]. Also, the growth in test [7] is 86.1%; in test [8] it was 90.1%; in [9] it was 101%; in test [10], 111%; in [11], 106%; in test [12], 99.1%. Also, the growth in test [13] was 99.1%; in test [14], 93%; in test [15] it was 109%; in test [16] it was 102%; in [17] it was 95.9%; in [18], 103%. Further, the growth is 89% in [19] and 99.1% in test [20].

For the compound `CCN1C(=O)N(CC)C2C1NN=C1SCC(=O)N12` (stereo not given), the growth in [1] is 96.1%; in test [2], 91.6%; in test [3], 103%; in test [4] it was 100%; in test [5], 103%; in [6], 114%. In addition, the growth in test [7] was 77.5%; in test [8] it was 102%; in test [9], 95.8%; in test [10] it was 44.7%; in test [11], 101%; in test [12] it was 47.9%. Besides, the growth in test [13] is 77%; in [14] it was 59.4%; in test [15] it was 107%; in test [16] it was 98.6%; in test [17] it was 100%; in test [18] it was 92.9%. Besides, the values for the growth in test [19] and in test [20] were 22.2% and 85%, respectively.

Regarding `CC(C)c1ccc(-n2c(=S)[nH]c3sc4c(c3c2=O)CCC(=O)C4)cc1`, the growth in test [1] is 36.2%; in test [2] it was 84.9%; in test [3], 78%; in test [4], 33.9%; in test [5], 30.3%; in test [6], -6.71% (active). Further, the growth in [7] was 6.26% (active); in test [8], 71.1%; in test [9], 102%; in [10] it was 92.7%; in test [11], 104%; in [12], 56.7%. Also, the growth is 88.7% in [13]; 68.3% in test [14]; 48.9% in [15]; 28.7% in [16]; 21.1% in test [17]; 23.3% in [18]. Further, the growth in [19] is 75.3%; in test [20] it was 60.4%.

The record behind these values is PubChem BioAssay (NCI).
